# AmpC inh det = Promiscuous and Specific Inhibitors of AmpC Beta-Lactamase (assay with detergent); AID 584, 2007; Potency, µM (highest dose often 28.7 µM), for inactives: top-dose activity change, negative = inhibition; purified AmpC, nitrocefin hydrolysis with detergent; 71,000 tested, 0.09% active; active = well fitted curve in the direction sought with a large enough effect; inconclusive = small, poorly fitted or top-dose-only effect; also: % is scaled to controls: 0 for no effect and ±100 for the full control effect
# Target sequence (P00811 whole entry, looked up): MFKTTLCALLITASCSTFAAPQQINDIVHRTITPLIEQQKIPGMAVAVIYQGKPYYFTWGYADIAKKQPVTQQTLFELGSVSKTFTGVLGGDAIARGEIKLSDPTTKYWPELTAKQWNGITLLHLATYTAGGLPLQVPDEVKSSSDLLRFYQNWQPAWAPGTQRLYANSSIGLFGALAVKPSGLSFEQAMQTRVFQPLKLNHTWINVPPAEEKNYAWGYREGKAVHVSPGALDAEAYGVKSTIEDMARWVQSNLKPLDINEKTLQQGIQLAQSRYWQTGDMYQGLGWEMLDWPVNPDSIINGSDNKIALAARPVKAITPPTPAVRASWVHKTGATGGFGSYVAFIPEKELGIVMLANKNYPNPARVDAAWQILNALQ
#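 E. coli AmpC (5.3 nM) in 20 mM phosphate pH 7.0 with 0.01% Triton X-100, preincubated 15 min RT with compound; nitrocefin (2 uL of 800 uM stock) hydrolysis followed by 480 nm absorbance every 20 s over 4 min.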
# AmpC nodet inh = Promiscuous and Specific Inhibitors of AmpC Beta-Lactamase (assay without detergent) | P00811 | AmpC nitrocefin hydrolysis, absorbance 480 nm, no detergent | Potency, µM (series often up to 28.7 µM), without a hit: at the highest dose activity change, negative = inhibition | 71,000 tested, 1.8% active; also: % of control where 0% means no effect
#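 Enzyme, pH 7.0 phosphate. Compound titrations were pre-incubated with AmpC for 15 min at room temperature before nitrocefin (stock 800 uM) addition; product formation was recorded at 480 nm every 20 s for 4 min.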
# SmPrx2 inh = Schistosoma Mansoni Peroxiredoxins (Prx2); Schistosoma mansoni peroxiredoxin 2 (Prx2); S. mansoni Prx2 activity coupled to TGR/GSH (TGR is thioredoxin glutathione reductase), NADPH fluorescence loss, qHTS; Potency, µM; 65,000 tested, 0.07% active; AID 448, 2006
#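 Enzyme mix: 100 uM NADPH, 25 nM TGR, 700 uM GSH, 50 nM Prx2 in 100 mM phosphate pH 7.4, 10 mM EDTA, 0.01% Tween-20. 15 min RT with compound; NADPH/GSH added, H2O2 starts reaction; NADPH fluorescence read 8 min.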
# Anthrax LT inh = qHTS Assay for Anthrax Lethal Toxin Internalization. Cells, anthrax lethal toxin internalization, FRET ratio (460/530). 70,000 tested, 0.67% active. AID 912, 2007. Potency, µM (top dose mostly 40 µM), for the others: at the highest dose activity change, negative = inhibition, most hits filed as inhibitors; also: % is scaled to controls: 0 for no effect and ±100 for the full control effect; nearly all actives have a fitted effect of over 50% in size
# Active calls of the source: *; ? = inconclusive; · = no result shown; + = active, no number; ! = a repeat was not active; [ ] = remark or other dose. Compounds with a hit are over-represented: about 2.4% of the library has one in this group of screens. Unless noted, calls follow the shape of the full dose curve. Potency is read from the fitted curve at half-maximal effect.
SMILES,AmpC inh det,AmpC nodet inh,SmPrx2 inh,Anthrax LT inh
CCOC(=O)N1CCC(NC(=O)Cn2ncc3ccccc32)CC1,-1%,-1%,>57,4%
Cc1nc2ccccc2c2oc(C(=O)NCCN3CCN(C)CC3)cc12,6%,-16%,>57,?
COc1ccc(-n2c(CNC(=O)c3ccc(S(=O)(=O)N4CCCC4)cc3)n[nH]c2=S)cc1,3%,2%,>57,19%
COc1ccc(NC(=O)Nc2c(C)n(C)n(-c3ccccc3)c2=O)cc1,28%,4µM*[single pt active],>57,-4%
CCC(c1nnnn1Cc1ccco1)N(CCc1ccccc1)Cc1cc2cc(C)ccc2[nH]c1=O (stereo not drawn),1%,16%,>57,-18%
CCOP(=O)(OCC)OCC,7%,1%,·,4%
CCOc1ccc2nc(NC(=O)Nc3cccs3)sc2c1,10%,3.2µM*[single pt active],>57,?
O=C(Nc1nnc(SCc2ccc(Cl)cc2)s1)c1ccco1,-4%,?,>57,-4%
COc1cccc(-c2ccc3ncnc(NCc4ccc(OC)cc4OC)c3c2)c1,13µM*,7.9µM*,>57,?
CN(C)CC(C)(C)CNC(=O)C1CCN(Cc2ccccc2O)CC1,-3%,-11%,>57,?
Nc1nnnn1NCc1cccc(OCc2ccccc2)c1,-1%,-4%,>57,?
O=c1oc2ccccc2c(O)c1/C=N/c1ccccn1,0%,-8%,>57,-1%
O=C(OCC(=O)N1CCN(c2ccccc2)CC1)c1ccco1,3%,6%,>57,9%
C[C@@H]1CN(CCCn2c3ccccc3c3ccccc32)C[C@H](C)N1,-3%,84%,>57,32µM*
COc1cccc(Cn2nnc(C(=O)NCc3ccc(F)cc3)c2N)c1,13%,4µM*[single pt active],>57,-12%
COc1ccc(C(C)(C)C)cc1NC(=O)Nc1ccc2c(c1)OCO2,0%,-4%,>57,10µM*
CCOc1ccc(OCC)c(S(=O)(=O)NCc2ccc3c(c2)OCO3)c1,14%,4µM*[single pt active],>57,-11%
O=C(CSc1nnc(CNc2ccccc2)o1)N1CCc2ccccc21,0%,16µM*[single pt active],>57,1%
C[C@@H]1CCc2cc(F)cc3c(=O)c(C(=O)O)cn1c23,-6%[12.8 µM],-11%[12.8 µM],>57,-3%[3.58 µM]
O=C(CSc1nnc(-c2ccc(Cl)cc2)n1Cc1ccco1)Nc1ccc2c(c1)OCCO2,-6%,+[single pt active],>57,?
O=C1C(SCCO)=C(SCCO)C(=O)c2ccccc21,10%,10%,>57,4µM*
CC1=C(C(=O)OC(C)C)C(c2cccc(F)c2)n2ncnc2N1 (stereo not drawn),14%,4µM*[single pt active],>57,?
COc1cccc(-c2cc(NCc3ccccc3)ncn2)c1,7.9µM*,5µM*,>57,1%
O=C(Nc1ccccc1)c1ccccc1O,2%,-10%,>57,-13%
N#Cc1c(N2CCCC2)nc(N)c2c(N)nc(N3CCCC3)cc12,8%,51%,>57,-15%
SMILES,AmpC inh det,AmpC nodet inh,SmPrx2 inh,Anthrax LT inh
COc1ccc(C(=O)Oc2ccc3c(c2)OCO3)cc1OC,9%,33%,·,7.9µM*
Cn1c(=O)oc2cc(S(=O)(=O)N3CCCC(C(=O)NCCN4CCOCC4)C3)ccc21 (stereo not drawn),11%,4µM*[single pt active],>57,2%
CN(CC(=O)N1CCc2ccccc2C1)S(=O)(=O)c1ccc2c(c1)c(=O)n(C)c(=O)n2C,13%,4µM*[single pt active],>57,1%
CCOC(=O)CSc1nn(C)c(=S)s1,13%,4µM*[single pt active],>57,-11%
O=C(COC(=O)Cc1ccc(S(=O)(=O)N2CCOCC2)s1)NCc1ccccc1,-3%,14%,>57,-3%
CCOC(=O)c1c(-c2ccc(C)o2)csc1NC(=O)CSc1nnnn1-c1ccccc1,0%,13µM*,>57,?
O=C(C1CCC(CNc2c(N3CCCCC3)c(=O)c2=O)CC1)N1CCCCC1 (stereo not drawn),11%,4µM*[single pt active],>57,-6%
CC1CCCCC1NC(=O)C1CCN(S(=O)(=O)N2CCCCCC2)CC1 (stereo not drawn),-5%,15%,>57,?
CC(C)N(Cc1nc(-c2ccccc2)no1)S(=O)(=O)c1ccccc1,3%,4µM*[single pt active],>57,?
O=C(CC1Oc2ccccc2NC1=O)NCCCN1CCCC1=O (stereo not drawn),16%,4µM*[single pt active],>57,2%
N#CCCn1c(=O)cnc2cnc(Oc3cccc(Cl)c3)nc21,0%,13%,>57,-17%
O=C(Nc1c2c(nn1-c1ccc(F)cc1)CSC2)c1ccc(S(=O)(=O)N2CCOCC2)cc1,-1%,24%,>57,-6%
Cc1ccc(NC(=O)CC2Oc3ccc(C)cc3NC2=O)cc1 (stereo not drawn),10%,-15%,>57,-6%
O=C1c2ccccc2C(O)N1c1cccnc1 (stereo not drawn),14%,4µM*[single pt active],>57,-7%
CN1CCN(C(=O)C2CCN(S(=O)(=O)c3ccc4c(c3)oc(=O)n4C)CC2)CC1,9%,4µM*[single pt active],>57,2%
CC1CC(C)CN(CCCNC(=O)CC2Oc3ccccc3NC2=O)C1 (stereo not drawn),11%,4µM*[single pt active],>57,-9%
Cc1cc(C)c2c(=O)n(CC(=O)N3CCC(N4CCCCC4)CC3)sc2n1,8%,19%,>57,3.2µM*
COc1cc2c(cc1OC)-c1nnc(-c3cccs3)n1C(C)(C)C2,10%,4µM*[single pt active],>57,-7%
C[C@H](Cc1ccc(O)c(O)c1)[C@@H](C)Cc1ccc(O)c(O)c1,-5%,-24%,>57,16µM*!
O=C1C2=C(Nc3ccccc3SC2c2ccco2)c2ccccc21 (stereo not drawn),7%,0.4µM*,·,?
COc1ccc(N2CSC3=C(C#N)C(c4ccc(OC)c(OC)c4)CC(=O)N3C2)c(OC)c1 (stereo not drawn),3%,48%,·,5%
CC[C@H]1CN2CCc3cc(OC)c(OC)cc3[C@H]2C[C@@H]1C[C@H]1NCCc2c1[nH]c1ccc(O)cc21,-4%[5.75 µM],13%[5.75 µM],>57,?
Cc1nonc1NC(=O)CSc1nc(C2CCCCC2)nc2ccccc12,-2%,-13%,>57,?
Cn1nccc1C(=O)NCCN1C(=O)OC(C)(C)C1(C)O (stereo not drawn),-4%,-4%,>57,-1%
CCCCOC(=O)Nc1ccc(S(=O)(=O)Nc2cc(C)nc(C)n2)cc1,12%,3.2µM*[single pt active],>57,?
COc1ccccc1CNC(=O)C1CCC(CNc2c(N3CCOCC3)c(=O)c2=O)CC1 (stereo not drawn),12%,28%,>57,?
CN(C)Cc1c[nH]c2ccccc12,0%,85%,>57,?
